Results: PubChem BioAssay AID687016 (The Scripps Research Institute Molecular Screening Center, 2013)
Where “and” joins values, the source holds several entries; their conditions need not be identical. Equal entries are not always repeated. Out of some 370,000 compounds screened, about 2,800 (0.76%) were called active. Rule as the data show it: active = inhibition above about 21%; inactive = the rest. The list comes from a sample in which actives are over-represented; it also holds similar structures and randomly drawn compounds. More than one record can exist for a structure, and the calls need not agree.

biological target: E3 ubiquitin-protein ligase UHRF1 (Homo sapiens) (UniProt Q96T88); test: UHRF1 methylated DNA binding inhibitors, primary screen, counter-screen for MBD2 inhibitor project, biochemical, TR-FRET, human UHRF1, single concentration (AID 687016); details: UHRF1 binding to methylated oligo, at 4.4 µM, stronger effect = higher value;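 also: UHRF1 SRA domain binding a hemimethylated CpG hairpin DNA probe; 0% = median of test compound wells and 100% = reference inhibitor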
Sequence (Q96T88 whole entry, looked up, the tested form may be a part): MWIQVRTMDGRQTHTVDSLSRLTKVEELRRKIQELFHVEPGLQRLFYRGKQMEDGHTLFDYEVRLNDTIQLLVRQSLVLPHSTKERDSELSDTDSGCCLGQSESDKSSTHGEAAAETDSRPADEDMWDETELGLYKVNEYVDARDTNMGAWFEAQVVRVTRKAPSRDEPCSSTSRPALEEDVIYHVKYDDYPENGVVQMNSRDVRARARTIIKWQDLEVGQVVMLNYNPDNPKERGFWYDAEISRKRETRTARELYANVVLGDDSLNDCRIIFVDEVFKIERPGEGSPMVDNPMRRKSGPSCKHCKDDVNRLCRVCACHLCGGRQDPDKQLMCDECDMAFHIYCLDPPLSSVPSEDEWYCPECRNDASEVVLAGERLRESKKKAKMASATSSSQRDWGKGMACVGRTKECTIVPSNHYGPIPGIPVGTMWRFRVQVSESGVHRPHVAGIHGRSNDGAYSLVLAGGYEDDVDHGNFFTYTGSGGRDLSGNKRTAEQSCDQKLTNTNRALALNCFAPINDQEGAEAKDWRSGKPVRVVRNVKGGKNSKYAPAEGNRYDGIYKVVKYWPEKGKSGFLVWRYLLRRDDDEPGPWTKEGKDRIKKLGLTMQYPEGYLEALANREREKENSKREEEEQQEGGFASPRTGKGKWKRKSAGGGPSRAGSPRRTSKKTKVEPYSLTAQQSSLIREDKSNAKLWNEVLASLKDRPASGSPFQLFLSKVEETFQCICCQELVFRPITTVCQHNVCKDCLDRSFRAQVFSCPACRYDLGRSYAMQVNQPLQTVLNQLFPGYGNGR

SMILES	inhibition
Cc1cc(C)c2nc3nc(C)cc(C)c3c(N)c2c1	26.9% (active)
CCOC(=O)[C@]12CCCCC/C=C\1N(Cc1ccc(OC)cc1)C(=O)[C@H]2CC(=O)NCCCN1CCCC1=O	-0.93% (inactive)
OC(C#CCN1CCOCC1)(c1ccccc1)C1CCCCC1 (stereo not given)	1.93% (inactive)
CCOc1ccc(NC(=O)COc2ccc(S(=O)(=O)N3CCCC3)cc2)cc1	1.66% (inactive)
O=S1(=O)c2c(cccc2N2CCSCC2)Oc2ccccc2CN1Cc1cn(Cc2ccc(F)cc2)nn1	2.59% (inactive)
Cc1c(C(C)c2ccccc2O)[nH]c2ccccc12 (stereo not given)	-2.42% (inactive)
Cc1c[nH]c2cccc(-c3ccc(Cl)cc3)c12	-1.82% (inactive)
COc1ccc(-n2c(SCC(=O)Nc3ccc(C)c(Cl)c3)nc3ccccc3c2=O)cc1	0.63% (inactive)
COc1ccc(C)c(Cn2c(-c3nonc3N)nc3ccccc32)c1	-5.53% (inactive)
O=C(Cn1c[n+](CC(=O)c2ccc([N+](=O)[O-])cc2)cn1)c1ccc([N+](=O)[O-])cc1	50.5% (active) and -2.04% (inactive)
O=C(NCc1ccco1)C1CCCN(S(=O)(=O)c2ccc(Cl)s2)C1 (stereo not given)	-1.18% (inactive)
CCOc1ccc(NC(=O)c2ccc(NC(=O)COC(=O)c3ccc(NC(=O)CC#N)cc3)cc2)cc1	23.6% (active)
CCCOc1ccc(Oc2c(Cl)cnn(Cc3cccc4ccccc34)c2=O)cc1	2.95% (inactive)
COc1ccc(-c2nc3ccc(Br)cn3c2Cc2ccc(C)cc2)cc1OC	4.35% (inactive)
O=C1C=C(c2cccc(Cl)c2O)C[C@@H](c2ccc(F)cc2)C1	21% (active)
CCn1c(=O)n2n(c1=O)[C@@]1(C=C3CCCC[C@H]32)N=C(NC(=O)c2ccccc2)N(Cc2ccccc2)[C@H]1Cc1ccccc1	1.35% (inactive)
CCC(C)[C@@H](C(=O)OC)N(CCc1cn(Cc2ccccc2)nn1)S(=O)(=O)c1ccccc1Br (stereo not given in full)	-0.53% (inactive)
CCOc1ccc(Oc2c(Cl)cnn(-c3ccc(C)cc3)c2=O)cc1	0.41% (inactive)
CC1CCN(C(=O)c2ncn3c2C(=O)N[C@@H](C)C3)CC1	22.7% (active)
Cc1cc(C(=O)Nc2ccc(C)c(S(=O)(=O)N3CCOCC3)c2)c2ccccc2n1	6.42% (inactive)
Cc1ccc(Cn2cc(CN3[C@@H](C)COc4cc(Br)ccc4S3(=O)=O)nn2)cc1	-1.6% (inactive)
Cc1cc(C(=O)OCC(=O)N2C(C)CCCC2C)c2ccccc2n1 (stereo not given)	1.46% (inactive)
C=CCOC/C=C/C#CCN(CC=C)Cc1ccc(OC)cc1OC	-1.02% (inactive)
Cc1ccc(NC(=O)c2cc(C)nn2-c2ccccc2)c(C)c1	-1.23% (inactive)
COC[C@@H]1CCCN1c1ccc2c(c1)O[C@H](C)CCN(C1CC1)S2(=O)=O	-3.33% (inactive)
CC(C)(C)NC(=O)C(c1cccnc1)N(C(=O)c1cnco1)c1ccc(C(C)(C)C)cc1 (stereo not given)	-2.85% (inactive)
Cc1sc2ncn(CC(=O)NCCN(C)C)c(=O)c2c1S(=O)(=O)N1CCC(C)CC1	-1.58% (inactive)
COc1ccccc1N(CC(=O)N/N=C(\C)c1ccccc1O)S(=O)(=O)c1ccc(C)cc1	-1.56% (inactive)

SMILES	inhibition
Cc1cc(C)c(OCCN2CC(C)OC(C)C2)c(Br)c1 (stereo not given)	22.5% (active)
COc1ccc(N2CCN(CCNS(=O)(=O)c3ccc([N+](=O)[O-])cc3)CC2)cc1	-0.84% (inactive)
CC(C)N1CCCCC(NC(=O)C(C)(C)C)C1=O (stereo not given)	-1.29% (inactive)
COC(=O)c1ccc(CNC(=O)C2CCC(=O)N(Cc3cccc(F)c3)C2)cc1 (stereo not given)	0.28% (inactive)
COc1ccc(C2NC(=O)N(C)C(C)=C2[N+](=O)[O-])cc1 (stereo not given)	0.56% (inactive)
Cc1c(NC(=O)c2cccnc2)c(=O)n(-c2ccccc2)n1C	23.3% (active)
COc1ccc(NC2CCCN(C(=O)c3ccncc3)C2)cc1 (stereo not given)	-3.03% (inactive)
CN(C)[C@H]1CCN(c2cccc3c2S(=O)(=O)N2CC[C@H](C2)O3)C1	-0.6% (inactive)
S=C(NCc1ccc(Cl)cc1)NC12CC3CC(CC(C3)C1)C2	-0.38% (inactive)
COc1ccc(N2C(=O)C(CC(=O)Nc3ccccc3)N(Cc3ccc(OC)c(OC)c3)C2=O)cc1 (stereo not given)	1.08% (inactive)
CC(=O)OCCN1CCCC12CCC(c1ccccc1)CC2 (stereo not given)	0.81% (inactive)
Cc1cccc(NC(=O)CSc2nnc(CCCCCNC(=O)OC(C)(C)C)o2)c1C	34.9% (active)
COC(=O)c1ccc2nc(-c3ccccc3)c(Cc3ccc(OC)cc3C)n2c1	22.1% (active)
COc1ccccc1NC(=O)C1CCCN1S(=O)(=O)c1ccc(Cl)cc1 (stereo not given)	-0.35% (inactive)
COc1cc(C(=S)N2CCOCC2)cc(OC)c1OC(=O)c1ccc([N+](=O)[O-])cc1[N+](=O)[O-]	3.69% (inactive)
CCCCCCN1CCS(=O)(=O)N(Cc2ccc(C(F)(F)F)cc2)C(C(=O)OC)C1 (stereo not given)	-2.34% (inactive)
C=CCN1C(=O)[C@@H](CC(=O)NCC2CCCCC2)[C@]2(C(=O)OC)CCCCC=C12	-2.02% (inactive)
COc1ccc(-n2cc(CNC3CCOCC3)c(-c3cccc(F)c3)n2)cc1	21.6% (active)
Cc1ccc(S(=O)(=O)N(CC(=O)NN=C2CCN(C)CC2)c2ccc(F)cc2)cc1	-0.56% (inactive)
COP(=O)(O)CNC(=O)OCc1ccccc1	-1.09% (inactive)
N#Cc1ccccc1CN1C(=O)S/C(=C/c2cccn2-c2cccc(C(=O)O)c2)C1=O	21.4% (active)
COCCCNC(=O)C[C@H]1C[C@@]2(C(=O)OC)C(=C[C@H](C(C)(C)C)O[C@@H]2C)N(Cc2ccc(Cl)cc2Cl)C1=O	-1% (inactive)
O=C(Cn1cnc2ccccc21)N/N=C/c1ccco1	-2.46% (inactive)
CSc1ccc(C=Nn2c(-c3ccc(F)cc3)n[nH]c2=S)cc1	-0.35% (inactive)
O=C(CCCCCN1C(=O)C2C3C=CC(C3)C2C1=O)Nc1ccccc1 (stereo not given)	-1.94% (inactive)
NC(=O)c1ccc(CN2CCC(Cc3ccccc3)CC2)cc1	-0.37% (inactive)
COc1cccc(C2=CC(=O)C[C@H](c3ccc(F)cc3)C2)c1OC	-0.67% (inactive)
